Experimental data reported in PubChem BioAssay (NCI).
This is part of a sample that, as a whole, favours compounds with a hit. Of some 79,000 tested, about 15% had one in any assay. Calls of active or inactive are those of the source. Rule as the data show it: active = growth inhibition above about 70%; inactive = the rest.

Columns and labels:
[1] = NCI Yeast Anticancer Drug Screen. Data for the rad52 strain (AID 147);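 also: 0% = growth of vehicle-treated control cultures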; conditions: S. cerevisiae rad52 mutant growth inhibition, hits give high values
Procedure, shortened: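 The repair-mutant yeast strain was incubated with compounds, then growth was read and inhibition derived relative to vehicle.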

[2] = NCI Yeast Anticancer Drug Screen. Data for the wt1 strain (AID 149);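 also: 0% = growth of vehicle-treated wt1 cultures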; conditions: S. cerevisiae wt1 strain (SPY 50644) growth inhibition, hits give high values
Procedure, shortened: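 The wt1 strain was treated with compounds, and growth was compared with vehicle-treated cultures to give inhibition.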

[3] = NCI Yeast Anticancer Drug Screen. Data for the rad50EPP+ strain (AID 151);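 also: 0% = growth of vehicle-treated control cultures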; conditions: S. cerevisiae rad50 mutant strain, hits give high values
Procedure, shortened: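 Vehicle-normalised growth inhibition; rad50EPP+ yeast strain, altered in DNA damage repair, compound-treated.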

[4] = NCI Yeast Anticancer Drug Screen. Data for the mgt1 strain (AID 153); conditions: S. cerevisiae mgt1 mutant growth inhibition, hits give high values
Procedure, shortened: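 Vehicle-normalized growth inhibition is determined in mgt1 yeast, a strain selected for a defined alteration in DNA repair or cell cycle control.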

[5] = NCI Yeast Anticancer Drug Screen. Data for the rad50 strain (AID 155);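 also: 0% = growth of vehicle-only cultures of the same strain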; conditions: S. cerevisiae rad50 strain growth inhibition, hits give high values
Procedure, shortened: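 Cells are treated with compound, grown, and their growth is then scored against vehicle-only cultures of the same repair-deficient yeast strain.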

[6] = NCI Yeast Anticancer Drug Screen. Data for the mec2-1 strain (AID 157); conditions: S. cerevisiae mec2-1 strain, hits give high values
Procedure, shortened: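 Mutant yeast (mec2-1) grown with compound; growth inhibition relative to vehicle control reported.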

[7] = NCI Yeast Anticancer Drug Screen. Data for the rad14 strain (AID 159);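 also: 0% = growth of vehicle-treated control cultures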; conditions: S. cerevisiae rad14 strain growth inhibition, hits give high values
Procedure, shortened: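 Readout: yeast growth inhibition, referenced to vehicle-only cultures. Strain bears a defined alteration in DNA damage repair.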

[8] = NCI Yeast Anticancer Drug Screen. Data for the sgs1 mgt1 strain (AID 161);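 also: 0% = growth of cultures given vehicle only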; conditions: S. cerevisiae sgs1 mgt1 strain, hits give high values
Procedure, shortened: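 Percent growth inhibition was derived by comparing compound-exposed mutant yeast with vehicle-exposed cultures. The strain carries alterations in DNA damage repair.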

[9] = NCI Yeast Anticancer Drug Screen. Data for the CLN2oe strain (AID 163);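 also: 0% = growth of vehicle-only control cultures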; conditions: S. cerevisiae CLN2oe strain, hits give high values
Procedure, shortened: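 Compounds are applied to yeast harbouring a defined cell-cycle control change; reduced growth compared with vehicle-treated controls gives the value.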

[10] = NCI Yeast Anticancer Drug Screen. Data for the cln2 rad14 strain (AID 165);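 also: 0% = growth equal to vehicle treated cultures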; conditions: S. cerevisiae cln2 rad14 strain, hits give high values
Procedure, shortened: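 Readout is yeast growth inhibition versus vehicle-treated controls, using a strain with cln2 and rad14 alterations exposed to compound.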

[11] = NCI Yeast Anticancer Drug Screen. Data for the bub3 strain (AID 167); conditions: S. cerevisiae bub3 mutant strain, hits give high values
Procedure, shortened: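 Part of a panel of yeast mutants defective in DNA damage repair or cell cycle regulation. Each strain is grown with compound, and inhibition is calculated relative to solvent-treated cultures.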

[12] = NCI Yeast Anticancer Drug Screen. Data for the wt2 strain (AID 169);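 also: 0% = growth of vehicle-treated yeast cultures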; conditions: S. cerevisiae wt2 strain growth inhibition, hits give high values
Procedure, shortened: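 Against vehicle-treated controls, the growth of yeast exposed to each compound was compared, and the inhibition was recorded.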

[13] = NCI Yeast Anticancer Drug Screen. Data for the mlh1 strain (AID 171);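 also: 0% = growth of vehicle-treated control cultures of the same strain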; conditions: S. cerevisiae mlh1 strain growth inhibition, hits give high values
Procedure, shortened: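 Measured: yeast growth. Reference: vehicle-treated controls. Organism: strain with a defined alteration affecting DNA damage repair or cell cycle control, treated with compound.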

[14] = NCI Yeast Anticancer Drug Screen. Data for the sgs1 strain (AID 173);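 also: 0% = growth of vehicle-only control cultures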; conditions: S. cerevisiae sgs1 mutant, hits give high values
Procedure, shortened: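 Each compound was added to cultures of the altered yeast strain. Growth was recorded, and inhibition was derived by comparison with vehicle controls.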

[15] = NCI Yeast Anticancer Drug Screen. Data for the mlh1 rad18 strain (AID 175); conditions: S. cerevisiae mlh1 rad18 strain growth inhibition, hits give high values
Procedure, shortened: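 Genetically defined yeast (DNA repair-deficient) exposed to compounds; growth inhibition determined relative to vehicle.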

[16] = NCI Yeast Anticancer Drug Screen. Data for the rad18 strain (AID 177); conditions: S. cerevisiae rad18 mutant growth inhibition, hits give high values
Procedure, shortened: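 Vehicle-treated cultures served as the baseline for scoring compound-induced growth inhibition in DNA-repair-mutant yeast.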

[17] = at 5.0 µM (retest, dose inferred, filed as 0.5)
[18] = at 50.0 µM (retest, dose inferred, filed as 5.0)

Measured: growth inhibition

Brc1ccc(-c2cc3c(cc2C2SCCS2)OCO3)cc1
inactive: [1]; at 1.2 µM -21% | [1]; at 3.7 µM -21% | [1]; at 11.0 µM -16% | [1]; at 33.0 µM 8% | [1]; at 100.0 µM 27% | [2]; at 1.2 µM -24% | [2]; at 3.7 µM -17% | [2]; at 11.0 µM -26% | [2]; at 33.0 µM -14% | [2]; at 100.0 µM -7% | [3]; at 1.2 µM -4% | [3]; at 3.7 µM -10% | [3]; at 11.0 µM 9% | [3]; at 33.0 µM 29% | [3]; at 100.0 µM 51% | [4]; at 1.2 µM -52% | [4]; at 3.7 µM -45% | [4]; at 11.0 µM -36% | [4]; at 33.0 µM -6% | [4]; at 100.0 µM 50% | [5]; at 1.2 µM -23% | [5]; at 3.7 µM -13% | [5]; [17] -19% | [5]; at 11.0 µM -13% | [5]; at 33.0 µM 14% | [5]; [18] 48% | [5]; at 50.0 µM 63.8% | [5]; at 100.0 µM 30% | [6]; at 1.2 µM -29% | [6]; at 3.7 µM -29% | [6]; [17] -57% | [6]; at 11.0 µM -31% | [6]; at 33.0 µM -27% | [6]; [18] 11% | [6]; at 50.0 µM 22.2% | [6]; at 100.0 µM -15% | [7]; at 1.2 µM -35% | [7]; at 3.7 µM -24% | [7]; at 11.0 µM -30% | [7]; at 33.0 µM -7% | [7]; at 100.0 µM 25% | [8]; [17] -18% | [8]; at 50.0 µM 66.6% | [9]; at 1.2 µM -18% | [9]; at 3.7 µM -25% | [9]; at 11.0 µM -28% | [9]; at 33.0 µM -10% | [9]; at 100.0 µM 13% | [10]; [17] 9% | [10]; [18] 32% | [10]; at 50.0 µM 21.1% | [11]; at 1.2 µM -16% | [11]; at 3.7 µM -8% | [11]; [17] 5% | [11]; at 11.0 µM -15% | [11]; at 33.0 µM 2% | [11]; at 50.0 µM 44.9% | [11]; at 100.0 µM 22% | [12]; at 1.2 µM -1% | [12]; at 3.7 µM -11% | [12]; at 11.0 µM -15% | [12]; at 33.0 µM 13% | [12]; at 100.0 µM 43% | [13]; at 1.2 µM -24% | [13]; at 3.7 µM -23% | [13]; at 11.0 µM -28% | [13]; at 33.0 µM 18% | [13]; at 100.0 µM 63% | [14]; at 1.2 µM 3% | [14]; at 3.7 µM 9% | [14]; at 11.0 µM 5% | [14]; at 33.0 µM 52% | [15]; [17] -8% | [15]; at 50.0 µM 33.5% | [16]; at 1.2 µM -23% | [16]; at 3.7 µM -27% | [16]; at 11.0 µM -29% | [16]; at 33.0 µM 20% | [16]; at 100.0 µM 56%
active: [8]; [18] 70% | [11]; [18] 74% | [14]; at 100.0 µM 76% | [15]; [18] 76%
